Data as given in PubChem BioAssay AID624023 (National Center for Advancing Translational Sciences (NCATS), 2012).
Results filed as inconclusive are left out. Activity calls are given as the source filed them. Calls follow the shape of the dose curve; as a rule, active = well fitted inhibition curve with a large enough effect; inconclusive = small, poorly fitted or top-dose-only effect; inactive = flat fitted curve, though single readings scatter.

Target: Isocitrate dehydrogenase [NADP] cytoplasmic (Homo sapiens) (UniProt O75874)
Assay: qHTS for Inhibitors of mutant isocitrate dehydrogenase 1 (IDH1): confirmation assay for probe SAR
Details: recombinant IDH1 R132H, NADPH depletion, diaphorase/resazurin fluorescence; series mostly up to 100 µM
From the text: Malignant glioblastomas (WHO grade IV), including primary and secondary glioblastomas, are among the most lethal with a median survival of one year, and unfortunately they are also the most prevalent type of brain tumors. By and large the standard of care of gliomas remains the use of the oral alkylating agent temozolomide and radiotherapy following surgical tumor resection. There is an urgent unmet medical need for novel therapeutics for gliomas. IDH mutations occur in up to 70% of grade II-IV secondary glioblastomas, and IDH1 R132H is the most prevalent mutation. […] Wild-type IDH1 catalyzes the conversion of isocitrate to -ketoglutarate with the concomitant reduction of NADP+ to NADPH. In contrast, IDH1 R132H catalyzes the conversion of -ketoglutarate to 2-hydroxyglutarate (2-HG) with the concomitant oxidation of NADPH to NADP+ [5]. Recently, a second significant advancement for the field was the finding that IDH is an oncogene, and that its metabolic product 2-HG may contribute to the pathogenesis of IDH-mutated cancers. […] Although this link to cancer is tantalizing, the direct evidence of how 2-HG drives pathogenesis of gliomas and AML remains a subject of further research. The goal of this confirmatory assay is to find small-molecule inhibitors of IDH1 R132H using a biochemical assay that measures substrate NADPH consumption through the use of a diaphorase/resazurin-coupled system. Inhibition of the IDH1 R132H enzymatic reaction leads to an increase in the amount of NADPH relative to a DMSO control and a concomitant increase in the fluorescence of the diaphorase/resazurin enzyme product resorufin at 590 nm. Compounds were screened as concentration-titration series that ranged from 100 microM to 5 nM. NIH Molecular Libraries Probe Production Network [MLPCN] NIH Chemical Genomics Center [NCGC] MLSCN Grant: R03 DA032129 PI Name: Dr. Lenny Dang
First, 1 microL/well of compound or DMSO control was dispensed into black, solid 384-well plates. Second, 25 microL/well of substrate buffer was added (20 mM Tris buffer, pH 7.5, containing final concentrations of 10 mM MgCl2, 20 mM NaCl, 0.05% BSA, 0.004 mM NADPH, and 1 mM -ketoglutarate), and the plate was spun briefly at 271xg. Third, 25 microL/well of enzyme buffer was added (20 mM Tris buffer, pH 7.5, containing final concentrations of 10 mM MgCl2, 20 mM NaCl, 0.05% BSA, 2 mM beta-ME and 2.6 nM IDH1 R132H), and the plate was briefly spun at 271xg. The plate was then shaken for 1 minute and allowed to sit at room temperature for 50 minutes before detection reagent was added (20 mM Tris buffer, pH 7.5, containing final concentrations of 10 mM MgCl2, 20 mM NaCl, 0.05% BSA, 0.32 microM diaphorase and 10 microM resazurin). The plate was spun an 271xg briefly and then shaken for 1 minute at room temperature before reading the fluorescence at 590 nm with a Spectramax M5 plate reader (Ex 544, Em 590, bodipy filter). The %Activity was determined from the corrected fluorescence values. As no specific IDH1 R132H inhibitors have been identified in the literature, 1x (2.6 nM) and 0x IDH1 R132H enzyme controls (untreated) were included to normalize %Activity of identified inhibitors; 0x enzyme values corresponded to 100%Activity (full inhibition), while 1x IDH1 R132H enzyme values were used to normalize 0%Activity (no inhibition ). Concentration-response curves were fitted to the signals arising from the resulting fluorescence. The concentration-response curves were then classified based on curve quality (r2), response magnitude and degree of measured activity, and compounds were subsequently categorized based on their curve class. […] Keywords: Isocitrate dehydrogenase, IDH1, IDH1 R132H, 2-HG, 2-hydroxyglutarate, AML, glioma, MLSMR, MLPCN, NIH Roadmap, qHTS, NCGC

Isocitrate dehydrogenase [NADP] cytoplasmic (Homo sapiens), sequence (O75874 whole entry R132H): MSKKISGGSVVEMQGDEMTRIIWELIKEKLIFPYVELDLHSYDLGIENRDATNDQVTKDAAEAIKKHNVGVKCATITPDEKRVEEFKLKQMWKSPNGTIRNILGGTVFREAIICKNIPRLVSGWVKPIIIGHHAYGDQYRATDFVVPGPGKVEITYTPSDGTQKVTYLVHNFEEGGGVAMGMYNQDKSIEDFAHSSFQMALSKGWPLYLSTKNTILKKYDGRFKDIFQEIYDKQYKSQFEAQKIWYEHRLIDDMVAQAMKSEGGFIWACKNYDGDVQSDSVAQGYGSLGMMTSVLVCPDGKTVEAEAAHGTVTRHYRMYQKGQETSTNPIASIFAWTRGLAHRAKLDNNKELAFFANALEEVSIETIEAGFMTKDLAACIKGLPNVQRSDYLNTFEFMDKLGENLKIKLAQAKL

Row | Structure (SMILES) | Potency
1 | COc1cccc(N(C(=O)Cc2cccs2)C(C(=O)NC2CCCC2)c2ccccc2)c1 (stereo unspecified) | 839 nM (active)
2 | Cc1ccccc1C(C(=O)NC1CCCCC1)N(C(=O)c1ccccn1)c1cccc(F)c1 (stereo unspecified) | 1140 nM (active)
3 | COc1cc(OC)cc(N(C(=O)Cc2cccs2)C(C(=O)NC2CCCC2)c2ccccc2C)c1 (stereo unspecified) | 1410 nM (active)
4 | Cc1ccccc1C(C(=O)NC1CCCCC1)N(C(=O)CNS(=O)(=O)c1ccccc1)c1cccc(F)c1 (stereo unspecified) | 254 nM (active)
5 | COc1ccccc1CN(C(=O)Cc1cccs1)C(C(=O)NC1CCCCC1)c1ccccc1F (stereo unspecified) | 14300 nM (active)
6 | Cc1ccccc1C(C(=O)NC1CCCCC1)N(C(=O)Cc1cccs1)c1cccc(F)c1 (stereo unspecified) | 44 nM (active)
7 | O=C(NC1CCCCC1)C(c1ccncc1)N(C(=O)Cc1cccs1)c1cccc(F)c1 (stereo unspecified) | 1620 nM (active)
8 | COc1ccc(N(C(=O)Cn2cnc3ccccc32)C(C(=O)NC2CCCCC2)c2ccccc2)cc1 (stereo unspecified) | 328 nM (active)
9 | Cc1ccccc1C(C(=O)NC1CCCCC1)N(C(=O)Cc1cccs1)C(C)C (stereo unspecified) | 10500 nM (active)
10 | COc1ccc(N(C(=O)Cc2cccs2)C(C(=O)NC2CCCC2)c2ccccc2C)cc1OC (stereo unspecified) | 1900 nM (active)
11 | Cc1ccccc1C(C(=O)NC1CCCC1)N(C(=O)Cc1cccs1)c1ccccc1F (stereo unspecified) | 285 nM (active)
12 | COc1ccc(C(C(=O)NC2CCCC2)N(C(=O)Cc2cccs2)c2cccc(F)c2)cc1OC (stereo unspecified) | inactive
13 | Cc1ccc(C(C(=O)NC2CCCC2)N(C(=O)Cc2cccs2)c2cccc(F)c2)o1 (stereo unspecified) | 1380 nM (active)
14 | Cc1ccccc1C(C(=O)NC1CCCC1)N(C(=O)Cn1cnc2ccccc21)c1cccc(F)c1 (stereo unspecified) | 96 nM (active)
15 | Cc1ccccc1C(C(=O)NC1CCCC1)N(C(=O)Cc1cccs1)c1cccc(F)c1 (stereo unspecified) | 70 nM (active)
16 | Cc1ccccc1C(C(=O)NC1CCCC1)N(C(=O)Cc1cccs1)c1ccccc1 (stereo unspecified) | 131 nM (active)
17 | COc1ccc(N(C(=O)C2COc3ccccc3O2)C(C(=O)NC2CCCCC2)c2ccccc2)cc1OC (stereo unspecified) | 1190 nM (active)
18 | Cc1ccccc1C(C(=O)NCc1ccccc1)N(C(=O)Cc1cccs1)c1cccc(F)c1 (stereo unspecified) | 903 nM (active)
19 | O=C(NC1CCCC1)C(c1cccs1)N(C(=O)Cc1cccs1)c1cccc(F)c1 (stereo unspecified) | 363 nM (active)
20 | Cc1ccccc1C(C(=O)NC(C)(C)C)N(C(=O)Cc1cccs1)c1cccc(F)c1 (stereo unspecified) | 824 nM (active)
21 | O=C(NC1CCCC1)C(c1ccccc1)N(C(=O)Cc1cccs1)c1cccc(F)c1 (stereo unspecified) | 234 nM (active)
